# Assay results taken from PubChem BioAssay (NCI).
# About 83,000 compounds went through this panel and 20% of them were active in at least one assay; those are over-represented in the sample as a whole.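 Plates (96-well) were seeded with cells, treated with compound at one concentration, and incubated for 48 hours before percent growth was determined.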 Activity calls are given as the source filed them. The calls were made as follows: active = growth percent below 10; inactive = the rest.
# Test system: MOLT-4 leukemia
# Assay: NCI-60 one-dose screen, 48 h (100 = growth as untreated, 0 = no growth, -100 = all killed)
# Settings: 10 µM unless noted
row,SMILES,growth
1,COc1ccc(C2SCC(=O)N2NC(=O)c2ccc(NC(=O)c3ccccn3)cc2)cc1OC (stereo unspecified),92.1% (inactive)
2,O=C(O)c1cn(C2CC2)c2cc(N3CCN(S(=O)(=O)c4ccc(Cl)c(Cl)c4)CC3)c(F)cc2c1=O,3.44% (active)
3,COc1ccc(/C=C/C(=O)c2ccc(B(O)O)cc2)cc1O,82.3% (inactive)
4,O=C(Nc1ccc(OCc2nnc(-c3ccc(Cl)cc3)o2)c(F)c1)Nc1ccc(Cl)c(Cl)c1,45.2% (inactive)
5,COc1cc(/C=C2\C=C(c3ccc(F)cc3)N(Cc3ccccc3)C2=O)cc(OC)c1OC,25.9% (inactive)
6,Cc1cc(C)c(NC(=O)c2sc3nc4c(cc3c2N)CN(Cc2ccccc2)CC4)c(C)c1,25% (inactive)
7,COc1cccc(-c2nc3sccn3c2-c2ccnc(NCCCNS(=O)(=O)c3ccccc3)n2)c1,29.4% (inactive)
8,COc1cc(NCCN=C(N)NC(N)=NC(C)C)c2ncccc2c1,67.5% (inactive)
9,Cc1ccc(Nc2ncnc3c2sc2ncccc23)cc1,51.1% (inactive)
10,COc1cccc(/C=C2\SC(N3CCN(c4ccccn4)CC3)=NC2=O)c1,90.4% (inactive)
11,CCOC(=O)C1=C(CSC(=S)N(C2CCCCC2)C2CCCCC2)N(C)C(=O)NC1c1ccccc1 (stereo unspecified),28.2% (inactive)
12,CC(C)C[C@H](NC(=O)[C@@H](Cc1ccccc1)n1ccc(Nc2ccccc2)cc1=O)B(O)O,-8.47% (active)
13,COc1cccc(-c2nc3sccn3c2-c2ccnc(NCCCNS(=O)(=O)c3ccc(F)cc3)n2)c1,23.2% (inactive)
14,O=S(=O)(NCCCNc1nccc(-c2c(-c3ccccc3)nc3sccn23)n1)c1ccc(F)cc1,38.4% (inactive)
15,Nc1c(C(=O)Nc2ccccc2)sc2nc3c(cc12)CCCCC3,29.2% (inactive)
16,CCNC(=O)CCCCC(=O)c1c(C)[nH]c(/C=C2\N=C(c3ccc[nH]3)C=C2OC)c1C,79.8% (inactive)

row,SMILES,growth
1,Cc1cc(Nc2nc(C(=O)Nc3ccccc3)nc3ccccc23)n[nH]1,55.4% (inactive)
2,CCCCCCCCCCCCCCCCC(Br)C(=O)O (stereo unspecified),97.5% (inactive)
3,COc1ccc(/C=C2\C(=O)N(C(=O)c3csc(NC(C)=O)n3)N=C2C)cc1,86.9% (inactive)
4,COc1ccc(-c2nc3sccn3c2-c2ccnc(NCCCNS(=O)(=O)c3ccc4ccccc4c3)n2)cc1,47.5% (inactive)
5,CC[C@]1(O)C[C@@H]2CN(Cc3c([nH]c4ccccc34)[C@@](C(=O)OC)(c3cc4c(cc3OC)N(C)[C@H]3[C@@](O)(C(=O)OC)[C@H](OC(C)=O)[C@]5(CC)[C@@H]6C[C@@H]6CN6CC[C@]43[C@@H]65)C2)C1,1.8% (active)
6,CN=S(=O)(NC(=O)c1ccc(Cl)cc1Cl)c1ccc(Br)s1 (stereo unspecified),93.3% (inactive)
7,Cc1ccc(S(=O)(=O)NCCCNc2nccc(-c3c(-c4ccccc4)nc4sccn34)n2)cc1,43.5% (inactive)
8,COc1cc(OC)c(C(=O)/C=C/c2cccc(C#N)c2)c(OC)c1,11.7% (inactive)
9,COc1ccc(C2CC(c3cccs3)=NN2c2ccc(S(=O)(=O)NC(=O)Nc3ccc(C)cc3)cc2)cc1 (stereo unspecified),94.4% (inactive)
10,O=S(=O)(NCCNc1nccc(-c2c(-c3ccccc3)nc3sccn23)n1)c1ccc(O)cc1,28.7% (inactive)
11,CNC(=O)Cc1nc(-c2cccc(NS(=O)(=O)c3c(F)cccc3F)c2F)c(-c2ccnc(Nc3ccccc3)n2)s1,68.4% (inactive)
12,O=c1[nH]c2ccccc2cc1-c1nnc(Cc2ccccc2)o1,57.1% (inactive)
13,CCCCCCC[C@@H](O)CC(=O)N[C@H](CCCCN)C(=O)N[C@H](Cc1c[nH]c2ccccc12)C(=O)NC(CCCCN)C(=O)N[C@H](CC(C)C)C(=O)N[C@H](Cc1ccccc1)C(=O)N[C@H](CCCCN)C(=O)N[C@H](CCCCN)C(=O)N[C@H](CC(C)C)C(=O)N1CCCC1C(=O)N[C@H](CCCCN)C(=O)N[C@H](Cc1ccccc1)C(=O)N[C@H](CC(C)C)C(=O)N[C@H](Cc1c[nH]cn1)C(=O)N[C@H](CC(C)C)C(=O)N[C@H](C)C(=O)N[C@H](CCCCN)C(=O)N[C@H](CCCCN)C(=O)N[C@H](Cc1ccccc1)C(=O)O (stereo partly specified),-25.9% (active)
14,Oc1ccc(Cl)cc1-c1cc(-c2ccc(Cl)cc2)n[nH]1,39.5% (inactive)
15,CN1C(=O)[C@H]2c3c1cccc3[C@@]13NC(=O)O[C@H]1[C@H](CCC3(C)C)C2(C)C,79.4% (inactive)
